The campaign covered roughly 310,000 compounds. About 2,600 (0.84%) were called active.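 The calls were made as follows: active = B-score over 3 SD under the library average, and starting fluorescence ratio not unusually high; inactive = the rest.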 For the sample, actives were picked, then their nearest neighbours and some compounds at random.

In the experiment the target is High affinity choline transporter 1 (Homo sapiens) (UniProt Q9GZV3). Nature of the experiment: inhibitors of human choline transporter CHT (AID 488975).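 As to B-score: choline stimulus applied at its EC90 after an EC20 pre-addition; B-score computed on integrated fluorescence ratio after choline addition.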 The note with it: CHT-expressing cells, membrane potential dye, choline response, at 10 µM; stronger effect = lower value.
High affinity choline transporter 1 (Homo sapiens), sequence (Q9GZV3 whole entry, looked up): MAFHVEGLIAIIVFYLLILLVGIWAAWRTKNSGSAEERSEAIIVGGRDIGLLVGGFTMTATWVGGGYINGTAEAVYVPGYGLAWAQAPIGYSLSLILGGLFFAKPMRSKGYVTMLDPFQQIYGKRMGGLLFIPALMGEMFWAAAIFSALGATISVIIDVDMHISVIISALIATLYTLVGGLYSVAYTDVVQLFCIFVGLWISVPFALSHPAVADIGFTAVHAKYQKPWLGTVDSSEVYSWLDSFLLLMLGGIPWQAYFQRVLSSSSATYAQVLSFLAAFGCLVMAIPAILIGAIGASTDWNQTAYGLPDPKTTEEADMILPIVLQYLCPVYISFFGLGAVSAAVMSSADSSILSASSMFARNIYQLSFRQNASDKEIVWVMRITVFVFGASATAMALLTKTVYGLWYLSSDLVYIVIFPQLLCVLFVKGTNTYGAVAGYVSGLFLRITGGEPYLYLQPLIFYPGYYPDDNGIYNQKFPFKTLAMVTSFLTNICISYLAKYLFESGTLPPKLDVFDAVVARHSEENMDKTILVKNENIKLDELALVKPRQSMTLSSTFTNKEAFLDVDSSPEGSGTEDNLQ
With `O=C(NCc1ccccn1)Nc1ccc(F)cc1`, the B-score result was “inactive”.
`O=C(NCc1ccco1)/C(=C/c1ccco1)NC(=O)c1ccccc1`: the B-score result is “inactive”.
With `CCN(CC)C(=O)CC(c1ccc2c(c1)OCO2)c1c(OC)cc(OC)c2c(-c3ccccc3)cc(=O)oc12` (stereo unspecified) the entry was “inactive”.
For the compound `O=C(O)c1ccc(N/N=C/c2cn(-c3ccccc3)nc2-c2cccs2)cc1`, the B-score was -5.81 (active).
Take `Cc1cc(Nc2ccc(Br)cc2)nc2ccccc12`: the B-score entry was “inactive”.
Consider `C/C(=N\Nc1ncc(Cl)cc1Cl)c1cccs1`, for which the B-score entry was “inactive”.
`CC(C)Cn1c(CN(Cc2ccccc2)Cc2ccccc2)nc2c1c(=O)n(C)c(=O)n2C`: the B-score entry was “inactive”.
With `COCCOC1CCN(C(=O)c2ccc(OC)c(OC3CCN(C(C)C)CC3)c2)CC1` the entry was “inactive”; with `CC(C)(C)C(=O)/C(C#N)=C/c1ccc(O)cc1`, -5.45 (active); with `COc1ccccc1N(C)S(=O)(=O)c1ccc(Cl)c(C(=O)Nc2ccncc2)c1`, “inactive”.
As to `Cc1onc(-c2ccccc2Cl)c1C(=O)N(Cc1ccc(N(C)C)cc1)C(C)C`, the B-score entry is “inactive”.
As for `Cc1oc2cc([N+](=O)[O-])c(O)c([N+](=O)[O-])c2c1C(=O)c1ccc(Br)cc1`, the figure is -6.57 (active); as for `COc1ccc(OCCCC(=O)Oc2ccc(OC)cc2)cc1`, “inactive”.
As for `CN(C)c1ccc(C2N(C)C(=O)c3ccccc3N2C)cc1` (stereo unspecified), the B-score entry was “inactive”.
Turning to `CN(CC(=O)NCc1ccc(Cl)cc1)S(=O)(=O)c1cccs1`, the B-score entry is “inactive”.
Regarding `CCOC(=O)c1cc(NC(=O)c2cccnc2)ccn1`, the B-score entry is “inactive”.
For the compound `CCN(CC)CCn1c2c(c(SCC(=O)Nc3ccc(C(C)C)cc3)nc1=O)CCC2`, the B-score result was “inactive”.
With `O=S(=O)(c1cccc(-c2cn3ccccc3n2)c1)N1CCCC1` the entry was “inactive”; with `Cc1cccc(NC(=O)c2cccc(S(=O)(=O)N3CCCC3)c2)n1`, “inactive”; with `O=S(=O)(NCCc1csc(-c2ccccc2)n1)c1cccnc1`, “inactive”.
As to `Cc1ccc(C(=O)Nc2ccc3c(c2)OCO3)cc1S(=O)(=O)N1CCCCC1`, the B-score entry was “inactive”.
`C[N+](C)(CCCCCC[N+](C)(C)CCCN1C(=O)c2cccc3cccc(c23)C1=O)CCCN1C(=O)c2cccc3cccc(c23)C1=O`: the B-score entry was “inactive”.
In the case of `COCCNC(=O)c1ccc(Cn2c(SCC(=O)NCC3CCCO3)nc3ccc(Br)cc3c2=O)cc1` (stereo unspecified), the B-score result was “inactive”.
As for `COCCn1cnc2c1c(=O)n(Cc1ccc(Br)cc1)c(=O)n2Cc1ccccc1`, the B-score entry was “inactive”.
As for `Cc1ccc(CS(=O)(=O)c2ncc(Cl)c(C(=O)Nc3nnc(C)s3)n2)cc1`, the figure is -9.37 (active); as for `COCCNc1nc(N)c([N+](=O)[O-])c(N2CCCCCC2)n1`, “inactive”; as for `Cc1cc(NC(=O)Cn2nc(C(F)(F)F)c3c2CCCC3)no1`, “inactive”.
Consider `O=S(=O)(c1ccccc1)N1CCC(c2ccccc2)CC1`, for which the B-score entry is “inactive”.

For the origin of these results see PubChem BioAssay AID488975 (Johns Hopkins Ion Channel Center, 2010).
